The whole screen tested about 2,400 compounds, of which about 580 (24%) were called active.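 Rule for the calls: active = activity change at or above the mean plus 3 SD of buffer wells without dofetilide, per plate; inactive = the rest.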 The list is a sample of the results.
The compounds below were run against Potassium voltage-gated channel subfamily KQT member 2 (Rattus norvegicus) (UniProt O88943) (assay: rat KCNQ2 channel activation by compounds alone, confirmation, counter-screen for hERG block protector project, cell-based, CHO, FluxOR thallium flux (AID 1942;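 note: normalized value minus buffer-control mean plus three SD of buffer wells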)). Conditions: CHO-KCNQ2 cells, FluxOR thallium flux fluorescence; at 10 µM; active compounds read high.
Sequence of Potassium voltage-gated channel subfamily KQT member 2 (Rattus norvegicus) (O88943 whole entry, looked up): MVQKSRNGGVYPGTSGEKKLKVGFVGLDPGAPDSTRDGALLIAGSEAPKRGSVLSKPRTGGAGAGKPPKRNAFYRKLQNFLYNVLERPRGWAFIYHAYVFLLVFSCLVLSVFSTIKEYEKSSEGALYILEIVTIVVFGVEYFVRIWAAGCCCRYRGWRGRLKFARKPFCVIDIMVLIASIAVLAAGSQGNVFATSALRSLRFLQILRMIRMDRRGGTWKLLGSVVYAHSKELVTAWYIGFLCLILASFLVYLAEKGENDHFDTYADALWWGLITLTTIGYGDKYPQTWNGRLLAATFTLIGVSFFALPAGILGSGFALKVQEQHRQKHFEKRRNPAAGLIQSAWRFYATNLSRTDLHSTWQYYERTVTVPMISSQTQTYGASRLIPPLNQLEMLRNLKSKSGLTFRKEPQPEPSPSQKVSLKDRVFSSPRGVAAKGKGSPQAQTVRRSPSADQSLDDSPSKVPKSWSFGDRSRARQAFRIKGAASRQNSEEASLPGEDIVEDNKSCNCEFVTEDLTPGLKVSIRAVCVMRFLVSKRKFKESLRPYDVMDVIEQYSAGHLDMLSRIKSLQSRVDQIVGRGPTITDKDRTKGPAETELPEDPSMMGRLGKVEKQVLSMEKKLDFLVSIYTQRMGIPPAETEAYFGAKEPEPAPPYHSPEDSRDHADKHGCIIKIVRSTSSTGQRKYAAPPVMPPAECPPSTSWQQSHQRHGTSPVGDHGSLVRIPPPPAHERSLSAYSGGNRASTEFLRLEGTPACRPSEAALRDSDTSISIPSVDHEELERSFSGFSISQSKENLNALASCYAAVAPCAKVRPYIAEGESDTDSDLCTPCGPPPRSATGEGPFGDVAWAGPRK

Compound | activity change, less the hit threshold
COc1ccc(NC(=O)C2CCN(S(=O)(=O)c3cn(C)nc3C)CC2)cc1 | -13.2% (inactive)
CC(NC(=O)C1CCN(S(=O)(=O)c2cccc3cccnc23)CC1)c1ccccc1 (stereo not drawn) | 0.9% (active)
CC1(OC(=O)C2CCCC2)C(=O)C=C2C=C(c3ccc(C#N)cc3)OC=C2C1=O (stereo not drawn) | -18.1% (inactive)
CC(=O)c1c(NC(=O)c2ccccc2)[nH]c(-c2ccccc2)nc1=S | 7% (active)
CCc1ccccc1NC(=O)CC1CS(=O)(=O)CC1CC(=O)Nc1ccccc1CC (stereo not drawn) | -17% (inactive)
CC1CCCN(C(=O)COC(=O)c2cc(-c3cccs3)nn2-c2ccccc2)C1 (stereo not drawn) | -25.5% (inactive)
COc1ccc(N2C(=O)/C(=C/c3cccs3)NC2=S)cc1 | -15.1% (inactive)
CCC(=O)N(CC)c1nc(-c2ccc(OC)cc2)cs1 | 30.9% (active)
CC(O)C(NS(=O)(=O)c1ccc(Cl)cc1)C(=O)OCc1cc([N+](=O)[O-])cc2c1OCOC2 (stereo not drawn) | -18.1% (inactive)
O=c1c(O)c(-c2ccc3c(c2)OCO3)oc2ccccc12 | 12% (active)
CN1C(=O)/C(=N\OC(=O)c2cccc3ccccc23)c2ccccc21 | -9.4% (inactive)
Cc1ccc(C(=O)COC(=O)C2CCC2)cc1 | 2.2% (active)
CCOc1c(OC)ccc2c3c(c(=O)oc12)CCCC3 | -8.2% (inactive)
CN(c1cccc(NS(=O)(=O)c2cccc([N+](=O)[O-])c2)c1)S(C)(=O)=O | -9.2% (inactive)
COC(=O)c1ccc(-n2c(C)nc(=O)c(-c3ccccc3)c2C)cc1 | -13.8% (inactive)
Cc1nc(-c2ccccc2)cn(O)c1=O | -1% (inactive)
CC12CCC(C/C1=N\N=C1\NC(=O)/C(=C\c3ccc(Cl)cc3)S1)C2(C)C (stereo not drawn) | 4.4% (active)
Nc1nc2c(s1)CCCCCCCCCC2 | -3% (inactive)
O=C(NC(=S)N1CCN(C/C=C/c2ccccc2)CC1)c1ccc(Cl)nc1 | 7.4% (active)
Cc1oc2ccc(OCc3ccc(Cl)cc3)cc2c1C(=O)O | -3.6% (inactive)
O=c1c2cc(Br)ccc2nc(-c2ccccc2)n1O | 36.9% (active)
O=C(NC(=S)Nc1ccccc1)c1csnn1 | 81.6% (active)
CCOC(=O)c1[nH]cnc1C(=O)Nc1ccc([N+](=O)[O-])cc1 | -11.7% (inactive)
Cc1cc(C)c(S(=O)(=O)c2ccccc2)c(OC(=O)c2c(F)cccc2Cl)n1 | -22% (inactive)
Cc1ccc(NN=Nc2nc3c([nH]2)c(=O)n(C)c(=O)n3C)cc1 | -16.4% (inactive)

Compound | activity change, less the hit threshold
Cn1nnnc1Sc1ncnc2scc(-c3ccc(F)cc3)c12 | -21.3% (inactive)
Oc1c(Cl)cc(Cl)cc1C=Nc1ccc(Br)cc1 | 38.8% (active)
O=C(CCc1ccccc1)Nc1nnc(-c2ccccn2)o1 | -17.4% (inactive)
O=C(N=C1SC2CS(=O)(=O)CC2N1c1cccc(Cl)c1Cl)C1CCCO1 (stereo not drawn) | -21.2% (inactive)
COc1ccc(C(=O)NC(=S)NCCO)cc1Br | -13.1% (inactive)
Cc1oc(-c2cccs2)nc1CN1CCC(C(=O)N2CCCC2)CC1 | -17.4% (inactive)
Cc1cc(C)cc(-n2nnc(C(=O)NCc3ccc4c(c3)OCO4)c2N)c1 | -15.8% (inactive)
Brc1ccc(C2=CC(c3ccco3)n3nnnc3N2)cc1 (stereo not drawn) | -16.3% (inactive)
Oc1c(N=Nc2ccccn2)ccc2ccccc12 | 7.7% (active)
CCOC(=O)c1c(C=O)c(C)n(Cc2ccccc2)c1C | -14.5% (inactive)
CCOc1ccc(CCNC(=O)Nc2ccccc2C)cc1OCC | -14.3% (inactive)
Cc1ccc(N=C2NC(=O)/C(=C/c3cccs3)S2)cc1C | -6.4% (inactive)
COc1ccc(-c2nn(-c3ccccc3)cc2C(=O)Nc2cccc(C(=O)O)c2)cc1[N+](=O)[O-] | -18.7% (inactive)
CCOC(=O)c1c(O)c2ccccc2n(C)c1=O | -10.3% (inactive)
CCCCc1c(C)[nH]c(C(=O)OCC)c1C | -19.3% (inactive)
Cc1[nH]n(-c2ccccc2)c(=O)c1N=Nc1ccc(C(N)=O)cc1 | -25.6% (inactive)
Cc1c(OC(C(=O)O)c2ccccc2)ccc2c(-c3ccccc3)cc(=O)oc12 (stereo not drawn) | -7% (inactive)
Cc1ccc(N2C(=O)c3ccccc3C2(O)c2ncc[nH]2)cc1 (stereo not drawn) | -19.5% (inactive)
CCc1cc(=O)[nH]c(SCc2ccc(C)cc2)n1 | -15.8% (inactive)
Cc1csc2c(N3CCCCC3)ncnc12 | 3.5% (active)
COc1ccc(CCNC(=O)c2cc3ccccc3oc2=O)cc1 | -29% (inactive)
C=CCN(c1ccc(C(=O)NC(C)C)cc1)S(C)(=O)=O | -16.8% (inactive)
S=c1[nH]c(-c2cccs2)cn1-c1ccccc1 | -6.4% (inactive)
COc1ccc(-c2cc(C(F)(F)F)nc(SCC(=O)NCc3cccs3)n2)cc1 | -14.1% (inactive)
ON/C=N/C(=S)Nc1ncc(C(F)(F)F)cc1Cl | 26.3% (active)

Compound | activity change, less the hit threshold
Cc1c(C)c2ccc(OCC(=O)N[C@@H](Cc3ccccc3)C(=O)O)cc2oc1=O | -10% (inactive)
Cn1c(=S)[nH]c2sc3c(c2c1=O)CCC(C(C)(C)C)C3 (stereo not drawn) | 70.3% (active)
Cc1ccc(C(=O)Nc2nc(=O)n(C)s2)cc1 | -12% (inactive)
O=C(c1ccc(CS(=O)c2cccc(Cl)c2)o1)N1CCCCCC1 (stereo not drawn) | -25.8% (inactive)
CC1CCN(c2ccccc2NC(=S)NC(=O)c2ccco2)CC1 | -14.3% (inactive)
Cc1ccc(C)c(Cn2c(O)c(N=NC(=S)Nc3ccccc3F)c3ccccc32)c1 | -11.3% (inactive)
O=C(NCc1ccco1)C1CCN(C(=O)Cc2ccccc2)CC1 | -17.3% (inactive)
CCSc1nnc(NC(=O)Cn2cnc3c2c(=O)n(C)c(=O)n3C)s1 | -15.7% (inactive)
COc1ccc(C(=O)CC(=O)C(=O)Nc2ccc(Cl)cc2)cc1 | -2.1% (inactive)
COC(=O)c1c(NC(=O)CN2CCOCC2)sc2c1CCC(C)C2 (stereo not drawn) | -9.9% (inactive)
Cc1ccc(/C=C/C(=O)C2C(=O)c3ccccc3C2=O)cc1 | 48.1% (active)
CCN(CC(=O)Nc1c(F)cccc1F)C(=O)c1ccc(Cl)c(S(=O)(=O)N2CCCCC2)c1 | -23.2% (inactive)
C=CCn1c(O)c(N=NC(=S)Nc2ccccc2F)c2cc(S(=O)(=O)N3CCOCC3)ccc21 | -16.8% (inactive)
CN(C1=C(NC(=O)c2ccccc2)C(=O)c2ccccc2C1=O)C1CCS(=O)(=O)C1 (stereo not drawn) | -3.2% (inactive)
CCC(C)(C)NC(=O)c1ccc(Sc2nncn2C)c([N+](=O)[O-])c1 | -20.1% (inactive)
Cc1ccc(S(=O)(=O)n2cnc3ccccc32)c(C)c1 | -9% (inactive)
Cc1ccc(-c2nc3ccccc3c(=O)n2O)cc1 | 6.3% (active)
CCOc1cc(N2CCCC2)ccc1[N+](=O)[O-] | -13.1% (inactive)
Clc1ccc(N=NN2CCOCC2)cc1 | -5.2% (inactive)
C/C(=C\C(=O)c1ccncc1)Nc1ccccc1O | -11.7% (inactive)
Cc1ccc(S(=O)(=O)N2C(=O)/C(=C3\SC(=S)NC3=O)c3ccccc32)cc1 | -14.4% (inactive)
Cc1ccc(Cn2c(O)c(N=NC(=S)Nc3ccccc3F)c3ccccc32)cc1 | -11.4% (inactive)
O=C(COC(=O)c1cc(Br)ccc1O)Nc1cccnc1Cl | -19.3% (inactive)
COC(=O)c1sccc1NC(=S)N1CCN(C)CC1 | -22.7% (inactive)
Cc1ccc(NC2=CC(=O)OC(C)C2)cc1 (stereo not drawn) | -17.3% (inactive)

Compound | activity change, less the hit threshold
CC(=O)Nc1nc2c(F)cccc2s1 | -18.4% (inactive)
CC(C(=O)N1CCN(c2ccc([N+](=O)[O-])cc2)CC1)N1C(=O)C2CC=CCC2C1=O (stereo not drawn) | -20.1% (inactive)
Cc1ccc(/C(O)=C2\C(=O)C(=O)N(Cc3cccnc3)C2c2ccccc2[N+](=O)[O-])cc1 (stereo not drawn) | -16% (inactive)
O=C(O)C[C@H]1c2cc(F)ccc2S(=O)(=O)N1C1CCCCC1 | -10.2% (inactive)
CC1CCCC(C(=O)OCc2ccccc2)N1 (stereo not drawn) | -16.7% (inactive)
CCN(C(=O)c1cc2c(=O)[nH]c3ccc(C)cc3c2s1)c1ccccc1F | -7% (inactive)
COc1ccccc1C(=O)NCc1ccc2c(c1)OCO2 | -21.4% (inactive)
Oc1c(N=NC(=S)Nc2ccccc2F)c2ccccc2n1Cc1ccccc1Cl | -10% (inactive)
OC(COC(c1ccccc1)c1ccccc1)CN1CCCCC1 (stereo not drawn) | -23.9% (inactive)
CC(C)CN(C(=O)COC(=O)CNC(=O)c1ccccc1F)c1c(N)n(Cc2ccccc2)c(=O)[nH]c1=O | -7.7% (inactive)
COc1ccc(NC(=S)NC(=O)c2ccc(Br)o2)cc1 | 11.8% (active)
O=[N+]([O-])c1cc(F)c2cccnc2c1O | 6.4% (active)
Cc1ccc(-c2n[nH]c(=S)nc2-c2ccc(C)cc2)cc1 | -7.1% (inactive)
Cc1ccc(SCc2ccc(C(=O)N3CCCC3)cc2)cc1 | -13.9% (inactive)
COc1ccc(CC(=O)Nc2ccc(-c3noc(-c4ccccc4OC)n3)cc2)cc1 | -16.7% (inactive)
O=C(NC(=S)NCCC1=CCCCC1)c1ccco1 | 42.7% (active)
CN1/C(=C/C=C(C#N)C#N)C=Cc2ccccc21 | -17.6% (inactive)
c1cnc2c(Oc3ncnc4sccc34)cccc2c1 | -17% (inactive)
COc1ccc(C(=O)CC(=O)C(=O)Nc2ccccc2Cl)cc1 | 44.4% (active)
O=C(COC(=O)c1cc(S(=O)(=O)NCc2ccccc2)ccc1O)NCc1ccccc1 | -13.2% (inactive)
O=C(CSc1ncnc2c1cnn2-c1ccc(Cl)cc1)NCc1ccc2c(c1)OCO2 | -11.1% (inactive)
Cc1cc(S(=O)(=O)Nc2ccc(C(=O)N3CCN(C(=O)c4ccco4)CC3)cc2)ccc1F | 3.4% (active)
Cc1cc(S(=O)(=O)NCC(C)C)ccc1OCC(=O)NCc1ccccn1 | -21.1% (inactive)

Source: PubChem BioAssay AID1942 (Johns Hopkins Ion Channel Center, 2009)
